Inconclusive results are not listed. Calls of active or inactive are those of the source. Unless noted, the call rests on the fitted dose curve; in most records, active means well fitted curve in the direction sought with a large enough effect in the repeat runs; inconclusive means weak or mixed curves; inactive means no such curve, though single readings can be large; an effect the other way counts as inactive or inconclusive.
Columns and labels:
[1] = molecular target: Estrogen receptor beta (Homo sapiens) (UniProt Q92731); experiment: qHTS assay to identify small molecule agonists of the estrogen receptor beta (ER-beta) signaling pathway (AID 1259377; active means well fitted activation curve with a large enough effect in the signal ratio in the repeat runs, not every such curve was filed as active; the % refers to the signal ratio)
Method in brief: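 qHTS in ER-beta-UAS-bla HEK293T cells: 6 hr settling, then 16 hr compound at 37C, then LiveBLAzer substrate 2 h at RT before fluorescence reading.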

[2] = molecular target: Estrogen receptor beta (Homo sapiens) (UniProt Q92731); experiment: qHTS assay to identify small molecule antagonists of the estrogen receptor beta (ER-beta) signaling pathway (AID 1259378; active means well fitted inhibition curve with a large enough effect in the signal ratio in the repeat runs, not every such curve was filed as active; the % refers to the signal ratio)
Method in brief: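 ER-beta-UAS-bla HEK293T cells in 2% charcoal-stripped FBS medium treated with compound plus 1nM final 17-beta-estradiol for 16 hr at 37C. Beta-lactamase reporter read by FRET substrate fluorescence after 2 hours at room temperature.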

[3] = qHTS assay to identify small molecule agonists of the androgen receptor (AR) signaling pathway in the presence of an antagonist - cell viability counter screen (AID 1259379);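 further: MDA-kb2 human breast cancer cells carrying an MMTV luciferase reporter; series mostly up to about 92 µM; nearly all actives have a fitted effect of over 25% in size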
Method in brief: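 In MDA-kb2 cells (human breast carcinoma, MMTV-luciferase), compounds at 15 concentrations plus 3.0uM nilutamide; 16 hr, 37C, 0% CO2; CellTiter-Fluor fluorescence read for viability.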

[4] = qHTS assay to identify small molecule agonists of the estrogen receptor beta (ER-beta) signaling pathway - cell viability counter screen (AID 1259380); further: nearly all actives have a fitted effect of over 30% in size
Method in brief: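 Viability of ER-beta-UAS-bla HEK293T cells was determined by CellTiter-Glo luminescence following 16 hr treatment with test compounds at 37C.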

[5] = qHTS assay to identify small molecule antagonists of the estrogen receptor beta (ER-beta) signaling pathway - cell viability counter screen (AID 1259382); further: series mostly up to about 92 µM; nearly all actives have a fitted effect of over 55% in size
Method in brief: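 Tox21 10K library tested in qHTS format on ER-beta-bla HEK293T cells stimulated with 1nM E2; 16 hr treatment at 37C. Same-well CellTiter-Glo luminescence served as the cell viability measure.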

[6] = qHTS assay to identify small molecule agonists of the estrogen receptor alpha (ER-alpha) signaling pathway in the presence of an antagonist - cell viability counter screen (AID 1259386);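 further: series mostly up to about 92 µM; cells exposed to compounds for 22 h at 37 °C before the viability read; nearly all actives have a fitted effect of over 30% in size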
Method in brief: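 Fluorescent CellTiter-Fluor viability signal from VM7Luc4E2 cells, with the reagent added during the final hour of a 22hr compound exposure at 37C in the presence of 10.0nM ICI-182,780.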

[7] = molecular target: Progesterone receptor (Homo sapiens) (UniProt P06401); experiment: qHTS assay to identify small molecule agonists of the progesterone receptor (PR) signaling pathway (AID 1346784; calls by dose curve; further: nearly all actives have a fitted effect of over 30% in size)
Method in brief: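 Fluorescence from LiveBLAzer B/G FRET substrate cleavage (2 hr, RT) reported PR activation in PR-UAS-bla HEK 293T cells treated 16 hr at 37C/5% CO2 with compounds; medium contained 2% charcoal-stripped FBS.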

[8] = molecular target: Progesterone receptor (Homo sapiens) (UniProt P06401); experiment: qHTS assay to identify small molecule antagonists of the progesterone receptor (PR) signaling pathway (AID 1346795; active means well fitted inhibition curve with a large enough effect in the signal ratio in the repeat runs, not every such curve was filed as active; the % refers to the signal ratio)
Method in brief: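 Fluorescence intensity measured 2 hr after adding beta-lactamase FRET substrate to PR-UAS-bla HEK293T cells that had been co-treated 16 hr with compound and 1 nM R5020 (final concentration) in 2% charcoal-stripped FBS.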

[9] = qHTS assay to identify small molecule antagonists of the progesterone receptor (PR) signaling pathway - cell viability counter screen (AID 1346798); further: series mostly up to about 92 µM; nearly all actives have a fitted effect of over 50% in size
Method in brief: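 CellTiter-Glo luminescence; PR-UAS-bla HEK293T, 3,000 cells/well; compound + R5020, 16 hr, 37C/5% CO2; 30 min RT before read.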

[10] = qHTS assay to identify small molecule agonists of the progesterone receptor (PR) signaling pathway - cell viability counter screen (AID 1346799; calls by dose curve; further: nearly all actives have a fitted effect of over 45% in size)
Method in brief: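 In parallel with the beta-lactamase readout, cytotoxicity toward PR-UAS-bla HEK293T cells was measured by CellTiter-Glo luminescence following 16 hr compound incubation in 2% charcoal-stripped FBS medium.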

[11] = qHTS assay to identify small molecule antagonists of the TGF-beta/Smad signaling pathway - cell viability counter screen (AID 1346824); further: nearly all actives have a fitted effect of over 50% in size
Method in brief: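 SBE-bla HEK 293T cells, incubated overnight, then compound plus 0.25 ng/mL TGF-beta1 (stock added) for 5 hr at 37 C. Viability was read in the same wells by CellTiter-Glo luminescence after 30 min at room temperature.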

[12] = qHTS assay to identify small molecule agonists of the TGF-beta/Smad signaling pathway - cell viability counter screen (AID 1346829); further: top concentration of the series differs between compounds; nearly all actives have a fitted effect of over 45% in size
Method in brief: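 Compound-treated SBE-bla HEK 293T cells (5 hr, 37 C) were assessed for viability with CellTiter-Glo in parallel with the reporter read.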

[13] = qHTS assay to identify small molecule agonists of the TGF-beta/Smad signaling pathway (AID 1346859; active means well fitted activation curve with a large enough effect in the signal ratio in the repeat runs, not every such curve was filed as active; the % refers to the signal ratio; further: series mostly up to about 77 µM)
Method in brief: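 After overnight seeding, SBE-bla HEK 293T cells are dosed with compounds in DMSO and kept 5 hr at 37 C, 5% CO2. LiveBLAzer-type FRET substrate is then applied for 2 hr at room temperature.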

[14] = molecular target: Thyrotropin-releasing hormone receptor (Homo sapiens) (UniProt P34981); experiment: qHTS assay to identify small molecule antagonists of the thyrotropin-releasing hormone receptor (TRHR) signaling pathway (AID 1346877; active means well fitted inhibition curve with a large enough effect in the repeat runs, not every such curve was filed as active; further: series mostly up to about 51 µM)
Method in brief: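 In this cell-based calcium flux format, HEK293 cells expressing TRHR received test compound for 5 min before the agonist TRH (1 nM final). Dye loading lasted 2 h at 37 °C.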

[15] = molecular target: Thyrotropin-releasing hormone receptor (Homo sapiens) (UniProt P34981); experiment: qHTS assay to identify small molecule agonists of the thyrotropin-releasing hormone receptor (TRHR) signaling pathway (AID 1346891; calls by dose curve; further: series mostly up to about 58 µM)
Method in brief: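 Compounds were tested as agonists at 15 concentrations, in triplicate, on TRHR-Hek293 cells; calcium-sensitive dye fluorescence was recorded for 3 min following addition.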

[16] = qHTS assay to identify small molecule antagonists of the sonic hedgehog signaling (Shh) pathway (AID 1259369; calls by dose curve; further: nearly all actives have a fitted effect of over 45% in size)
Method in brief: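 Screening used 3T3Gli1-Luc cells at 2,000 per well, compounds delivered in DMSO, and conditioned medium as agonist stimulus; plates incubated 24hr at 37 C and 5% CO2 before a 30min luciferase step.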

[17] = qHTS assay to identify small molecule agonists or antagonists of the thyroid stimulating hormone receptor (TSHR) signaling pathway - wild type cell line counter screen (AID 1259384; calls by dose curve)
Method in brief: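 Wild-type Hek293 cells, 800/well, 18 h at 37C, then compound with Ro20-1724 for 30 min RT. cAMP by HTRF (cAMP-d2/anti-cAMP cryptate), 1 h RT, fluorescence read. 15 concentrations, triplicates.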

[18] = molecular target: Thyrotropin receptor (Homo sapiens) (UniProt P16473); experiment: qHTS assay to identify small molecule antagonists of the thyroid stimulating hormone receptor (TSHR) signaling pathway (AID 1259385; calls by dose curve; further: nearly all actives have a fitted effect of over 20% in size)
Method in brief: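 TSHR-HEK293 cells (800/well) plated 18 h, then compounds with Ro20-1724 and TSH at 1.5 ng/mL final, 30 min at room temperature. cAMP quantified by HTRF (cAMP-d2/anti-cAMP-cryptate, 1 h); 15 concentrations in triplicate.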

[19] = molecular target: Estrogen receptor (Homo sapiens) (UniProt P03372); experiment: qHTS assay to identify small molecule agonists of the estrogen receptor alpha (ER-alpha) signaling pathway in the presence of an antagonist (AID 1259383; calls by dose curve; further: top concentration of the series differs between compounds; nearly all actives have a fitted effect of over 15% in size)
Method in brief: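 In VM7Luc4E2 cells, 4,000 per well, compounds at 15 concentrations were co-incubated 22hr at 37C with 10.0nM final ICI-182,780. Luminescence from the stably transfected 4×ERE-luciferase reporter was recorded 30min after ONE-Glo addition.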

[20] = molecular target: Androgen receptor (Homo sapiens) (UniProt P10275); experiment: qHTS assay to identify small molecule agonists of the androgen receptor (AR) signaling pathway in the presence of an antagonist (AID 1259381; calls by dose curve; further: nearly all actives have a fitted effect of over 15% in size)
Method in brief: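 Here, 15-concentration compound series were pin-transferred onto MDA-kb2 MMTV-luciferase cells already dosed with nilutamide (3.0uM final). After 16hr at 37C, ONE-Glo was added and luminescence read 30min later at room temperature.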
On the % scale 0 is the no-effect control and ±100 the full control effect.

Chain of Thyrotropin-releasing hormone receptor (Homo sapiens) (P34981 whole entry, looked up): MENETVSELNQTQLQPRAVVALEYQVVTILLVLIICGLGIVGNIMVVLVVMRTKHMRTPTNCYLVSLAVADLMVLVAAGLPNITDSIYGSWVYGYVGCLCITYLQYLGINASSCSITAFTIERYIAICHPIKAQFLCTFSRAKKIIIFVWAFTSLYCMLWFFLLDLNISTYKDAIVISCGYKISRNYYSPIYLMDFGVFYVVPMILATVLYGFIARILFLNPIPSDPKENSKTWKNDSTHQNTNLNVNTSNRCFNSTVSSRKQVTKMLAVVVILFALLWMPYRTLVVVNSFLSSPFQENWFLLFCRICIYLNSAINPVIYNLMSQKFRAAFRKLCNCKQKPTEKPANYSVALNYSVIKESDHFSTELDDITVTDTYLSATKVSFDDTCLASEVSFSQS
Chain of Estrogen receptor beta (Homo sapiens) (Q92731 whole entry, looked up): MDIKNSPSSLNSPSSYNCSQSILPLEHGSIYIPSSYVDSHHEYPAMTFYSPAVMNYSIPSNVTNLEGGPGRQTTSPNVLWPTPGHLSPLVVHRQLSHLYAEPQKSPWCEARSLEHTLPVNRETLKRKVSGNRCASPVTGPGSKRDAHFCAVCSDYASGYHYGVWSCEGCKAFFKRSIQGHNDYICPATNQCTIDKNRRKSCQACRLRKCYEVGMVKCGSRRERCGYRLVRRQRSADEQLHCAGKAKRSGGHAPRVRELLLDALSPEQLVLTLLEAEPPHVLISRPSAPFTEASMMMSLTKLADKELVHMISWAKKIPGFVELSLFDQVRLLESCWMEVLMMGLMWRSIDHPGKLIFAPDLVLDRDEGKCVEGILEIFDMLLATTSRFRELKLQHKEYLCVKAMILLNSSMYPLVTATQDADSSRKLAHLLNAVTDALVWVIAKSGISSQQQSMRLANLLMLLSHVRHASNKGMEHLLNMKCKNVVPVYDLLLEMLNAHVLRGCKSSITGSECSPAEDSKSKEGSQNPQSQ
Chain of Progesterone receptor (Homo sapiens) (P06401 whole entry, looked up): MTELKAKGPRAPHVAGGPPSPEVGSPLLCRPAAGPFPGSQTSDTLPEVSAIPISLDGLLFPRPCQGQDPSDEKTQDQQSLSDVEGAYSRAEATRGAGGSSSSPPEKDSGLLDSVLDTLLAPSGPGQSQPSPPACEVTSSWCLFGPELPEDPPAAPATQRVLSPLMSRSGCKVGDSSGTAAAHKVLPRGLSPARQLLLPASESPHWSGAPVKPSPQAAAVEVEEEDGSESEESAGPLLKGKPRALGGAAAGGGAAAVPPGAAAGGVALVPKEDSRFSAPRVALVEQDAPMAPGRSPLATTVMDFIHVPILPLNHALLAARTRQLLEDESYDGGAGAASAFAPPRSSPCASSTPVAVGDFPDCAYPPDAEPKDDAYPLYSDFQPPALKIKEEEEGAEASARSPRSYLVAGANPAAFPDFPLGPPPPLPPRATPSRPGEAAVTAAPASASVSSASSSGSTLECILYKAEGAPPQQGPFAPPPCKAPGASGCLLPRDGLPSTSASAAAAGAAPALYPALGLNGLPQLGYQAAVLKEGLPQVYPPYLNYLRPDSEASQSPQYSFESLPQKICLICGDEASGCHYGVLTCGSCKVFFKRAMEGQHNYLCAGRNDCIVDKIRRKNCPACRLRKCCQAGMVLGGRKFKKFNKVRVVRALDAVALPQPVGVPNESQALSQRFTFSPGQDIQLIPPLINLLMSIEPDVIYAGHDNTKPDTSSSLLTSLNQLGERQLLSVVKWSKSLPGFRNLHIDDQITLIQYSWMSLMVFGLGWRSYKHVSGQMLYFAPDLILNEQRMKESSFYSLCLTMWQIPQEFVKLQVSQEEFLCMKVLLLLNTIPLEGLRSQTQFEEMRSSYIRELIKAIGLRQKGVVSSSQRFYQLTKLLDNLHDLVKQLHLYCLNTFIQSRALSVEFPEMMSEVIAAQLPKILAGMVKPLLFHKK
Chain of Estrogen receptor (Homo sapiens) (P03372 whole entry, looked up): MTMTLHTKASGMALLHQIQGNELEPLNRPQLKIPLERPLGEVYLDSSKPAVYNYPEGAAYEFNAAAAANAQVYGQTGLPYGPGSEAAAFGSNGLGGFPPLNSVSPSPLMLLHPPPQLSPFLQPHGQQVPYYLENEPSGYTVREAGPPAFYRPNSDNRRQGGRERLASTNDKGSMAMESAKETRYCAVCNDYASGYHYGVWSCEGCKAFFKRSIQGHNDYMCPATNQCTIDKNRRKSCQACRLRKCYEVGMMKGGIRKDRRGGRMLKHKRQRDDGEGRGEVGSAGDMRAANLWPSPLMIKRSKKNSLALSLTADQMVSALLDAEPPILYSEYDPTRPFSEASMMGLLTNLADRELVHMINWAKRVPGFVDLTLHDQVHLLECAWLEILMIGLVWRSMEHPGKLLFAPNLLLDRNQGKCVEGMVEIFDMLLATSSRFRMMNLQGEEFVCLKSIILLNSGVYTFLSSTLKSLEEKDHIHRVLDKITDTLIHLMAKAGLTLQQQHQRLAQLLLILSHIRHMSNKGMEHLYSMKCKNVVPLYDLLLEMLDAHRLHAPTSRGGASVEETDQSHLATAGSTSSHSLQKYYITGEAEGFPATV
Chain of Thyrotropin receptor (Homo sapiens) (P16473 whole entry, looked up): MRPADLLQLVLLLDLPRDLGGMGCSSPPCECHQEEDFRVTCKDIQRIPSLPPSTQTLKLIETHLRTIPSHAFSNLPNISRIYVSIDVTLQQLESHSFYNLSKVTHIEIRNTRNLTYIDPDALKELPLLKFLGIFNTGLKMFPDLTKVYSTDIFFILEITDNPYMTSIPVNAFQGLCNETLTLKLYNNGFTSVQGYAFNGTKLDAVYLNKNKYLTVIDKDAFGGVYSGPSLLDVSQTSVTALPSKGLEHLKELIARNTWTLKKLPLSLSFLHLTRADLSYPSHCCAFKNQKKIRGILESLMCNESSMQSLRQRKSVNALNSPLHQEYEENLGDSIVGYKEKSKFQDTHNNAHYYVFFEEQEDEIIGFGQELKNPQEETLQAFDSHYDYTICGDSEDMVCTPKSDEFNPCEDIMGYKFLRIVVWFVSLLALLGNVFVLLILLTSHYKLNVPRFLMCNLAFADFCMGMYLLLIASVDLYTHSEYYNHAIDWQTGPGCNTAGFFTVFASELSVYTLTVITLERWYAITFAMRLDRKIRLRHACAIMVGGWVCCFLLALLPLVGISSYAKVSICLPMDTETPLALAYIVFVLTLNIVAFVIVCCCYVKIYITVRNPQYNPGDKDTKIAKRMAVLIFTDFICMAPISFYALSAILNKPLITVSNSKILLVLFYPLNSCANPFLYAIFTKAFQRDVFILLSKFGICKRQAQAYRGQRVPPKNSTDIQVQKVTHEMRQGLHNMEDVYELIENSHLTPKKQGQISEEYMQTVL
Chain of Androgen receptor (Homo sapiens) (P10275 whole entry, looked up): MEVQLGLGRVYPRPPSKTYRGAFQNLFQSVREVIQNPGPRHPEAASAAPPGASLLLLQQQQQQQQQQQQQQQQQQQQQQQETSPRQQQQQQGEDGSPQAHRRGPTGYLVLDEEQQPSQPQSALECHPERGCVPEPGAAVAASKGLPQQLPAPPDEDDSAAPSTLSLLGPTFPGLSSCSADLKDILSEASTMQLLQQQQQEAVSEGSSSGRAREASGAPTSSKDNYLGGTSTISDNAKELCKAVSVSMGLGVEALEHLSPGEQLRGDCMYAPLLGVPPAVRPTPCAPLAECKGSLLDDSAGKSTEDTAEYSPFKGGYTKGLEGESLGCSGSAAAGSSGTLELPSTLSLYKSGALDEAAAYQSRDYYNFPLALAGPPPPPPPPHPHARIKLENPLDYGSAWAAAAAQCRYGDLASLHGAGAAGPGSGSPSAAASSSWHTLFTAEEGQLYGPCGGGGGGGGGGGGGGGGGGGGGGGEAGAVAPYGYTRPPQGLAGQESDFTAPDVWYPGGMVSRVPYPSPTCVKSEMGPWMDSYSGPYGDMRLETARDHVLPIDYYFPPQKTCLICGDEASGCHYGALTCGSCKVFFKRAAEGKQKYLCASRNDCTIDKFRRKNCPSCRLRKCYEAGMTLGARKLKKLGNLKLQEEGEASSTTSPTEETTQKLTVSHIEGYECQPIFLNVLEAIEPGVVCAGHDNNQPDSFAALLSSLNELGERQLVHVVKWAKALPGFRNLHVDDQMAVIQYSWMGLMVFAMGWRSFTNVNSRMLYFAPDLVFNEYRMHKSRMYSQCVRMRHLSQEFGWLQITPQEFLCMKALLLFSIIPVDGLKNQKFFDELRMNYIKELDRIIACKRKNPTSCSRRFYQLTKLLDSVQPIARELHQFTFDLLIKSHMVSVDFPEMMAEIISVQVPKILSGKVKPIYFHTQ

COC(=O)c1ccc(C)cc1C1=NC(C)(C(C)C)C(=O)N1 (configuration not stated)
inactive: outcome [1] | outcome [2] | Potency [3] | Potency [4] | Potency [5] | Potency [6] | Potency [7] | Potency [8] | Potency [9] | Potency [10] | Potency [11] | outcome [12] | outcome [13] | outcome [14] | outcome [15]

FC(F)OC(Cl)C(F)(F)F (configuration not stated)
inactive: outcome [1] | outcome [2] | Potency [3] | Potency [4] | Potency [5] | Potency [6] | Potency [7] | Potency [9] | Potency [10] | Potency [11] | outcome [12] | outcome [13] | outcome [14] | outcome [15]

C[N+](C)(C)CCCCCC[N+](C)(C)C
inactive: Potency [16] | Potency [3] | Potency [5] | Potency [6] | Potency [7] | Potency [8] | Potency [9] | Potency [10] | Potency [11] | outcome [13] | outcome [14] | outcome [15]

COC(C)(C)CCCC(C)CC=O (configuration not stated)
inactive: outcome [1] | outcome [2] | Potency [3] | Potency [4] | Potency [5] | outcome [17] | Potency [18] | Potency [6] | Potency [7] | Potency [8] | Potency [9] | Potency [10] | Potency [11] | outcome [12] | outcome [14] | outcome [15]

O=C(O)CN(CCOCCOCCN(CC(=O)O)CC(=O)O)CC(=O)O
inactive: activation [1] -3.04% [at 0.348 µM] | activity, negative = inhibition [2] -7.82% [at 0.349 µM] | activity change, negative = cytotoxicity [3] 4.76% [at 0.35 µM] | activity change, negative = cytotoxicity [4] 9.83% [at 0.349 µM] | activity change, negative = cytotoxicity [5] 2.26% [at 0.349 µM] | cAMP activity change [17] 3.85% [at 0.349 µM] | activity change, negative = inhibition [18] 0.526% [at 0.349 µM] | activity change, negative = cytotoxicity [6] 2.94% [at 0.349 µM] | activation [7] -1.13% [at 0.349 µM] | activity change, negative = inhibition [8] 0.191% [at 0.348 µM] | activity change, negative = cytotoxicity [9] 5.83% [at 0.348 µM] | activity change, negative = cytotoxicity [10] 5.81% [at 0.349 µM] | viability change, negative = cytotoxic [11] 3.24% [at 0.29 µM] | activation [13] 3.14% [at 0.29 µM]

CC(=O)c1ccccc1O
inactive: Potency [16] | Potency [3] | Potency [5] | Potency [19] | outcome [17] | Potency [18] | Potency [6] | Potency [7] | Potency [8] | Potency [10] | Potency [11] | outcome [12] | outcome [13] | outcome [14] | outcome [15]

CC(C)NC(=O)NC(C)C
inactive: outcome [1] | outcome [2] | Potency [3] | Potency [4] | Potency [20] | Potency [5] | Potency [19] | outcome [17] | Potency [18] | Potency [6] | Potency [7] | Potency [8] | Potency [9] | Potency [10] | Potency [11] | outcome [12] | outcome [13] | outcome [14] | outcome [15]

CCN(CC)CCOCCOC(=O)C1(c2ccccc2)CCCC1
inactive: Potency [16] | Potency [3] | Potency [5] | Potency [19] | outcome [17] | Potency [18] | Potency [7] | Potency [8] | Potency [10] | Potency [11] | outcome [12] | outcome [13]
